The sample as a whole holds a higher share of hits than the screen did.
D1 mod = allosteric modulators of human D1 dopamine receptor; HEK293 D1, CRE-luciferase, dopamine EC30 potentiation; actives deviate in either direction; actives 5.9% (n = 58,000); P21728; AID 641; B-score at 10 µM;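 active means luminescence count or its row- and column-corrected plate score outside the 99.7% band of the plate's sample wells, on either side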
Target sequence (P21728 whole entry, looked up): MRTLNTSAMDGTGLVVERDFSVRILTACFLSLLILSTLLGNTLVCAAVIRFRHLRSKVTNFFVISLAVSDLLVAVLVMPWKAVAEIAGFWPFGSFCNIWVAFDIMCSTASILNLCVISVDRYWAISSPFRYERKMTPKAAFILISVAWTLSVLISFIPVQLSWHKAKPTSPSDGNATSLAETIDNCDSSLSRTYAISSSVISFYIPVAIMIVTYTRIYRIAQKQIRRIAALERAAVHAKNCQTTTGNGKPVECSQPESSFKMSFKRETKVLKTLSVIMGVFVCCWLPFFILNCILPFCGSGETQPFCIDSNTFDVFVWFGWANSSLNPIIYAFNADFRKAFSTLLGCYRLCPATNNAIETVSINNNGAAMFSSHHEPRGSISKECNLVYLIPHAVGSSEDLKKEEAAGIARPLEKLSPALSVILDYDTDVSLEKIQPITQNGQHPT
hDAT+cocaine = human DAT dopamine uptake with cocaine, either direction | Q01959 | B-score at 10 µM | LLC-PK1 hDAT cells, [14C]-dopamine uptake with cocaine IC80; actives deviate in either direction | actives 1.3% (n = 110,000);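 active means Z score or B-score, a plate-position-corrected score, falls beyond the plate's 99.7% confidence bounds, in either direction; inactive means both scores lie inside the 99.7% bounds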
ROCK2 inh = inhibitors of human Rho kinase 2; O75116; actives 0.35% (n = 60,000); purified ROCK2, Kinase-Glo ATP depletion luminescence; inhibition, % at 6 µM;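 active means inhibition above the screen-wide mean inhibition plus 3 SD, cut at about 18% in these data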
PKA kinase inh = blocks human protein kinase A activity; PKA Kemptide phosphorylation, Kinase-Glo ATP luminescence; P17612; actives 0.1% (n = 65,000); inhibition, % at 6 µM; AID 524;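 active means inhibition above the screen-wide mean inhibition plus 3 SD, cut at about 21% in these data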
A number is an active result; n = inactive; x = no result given.

SMILES | D1 mod | hDAT+cocaine | ROCK2 inh | PKA kinase inh
CN1C(=O)CSc2ccc(NC(=O)NCc3cccnc3)cc21 | n | n | 57.8 | n
O=C(NCC1CCCO1)c1ccc(S(=O)(=O)N2CCC(c3nc4ccc(Cl)cc4[nH]3)CC2)cc1 (stereo not given) | x | n | x | x
Cc1ccnc(Sc2nc3c(c(=O)[nH]c(=O)n3C)n2CCCc2ccccc2)n1 | x | n | x | n
Cc1nnc2sc(-c3csc4c3CCCC4)nn12 | n | 3.4 | n | n
COC(=O)C1=COC(C)C2CN3CCc4c([nH]c5cc(OC)c(OC)cc45)C3CC12 (stereo not given) | x | n | x | x
CC(C)NC(=O)NC(=O)CSc1nnc(COc2ccccc2F)n1C(C)C1CC2CCC1C2 (stereo not given) | x | 2.6 | x | x
COc1nc(Nc2nc3ccccc3c(=O)[nH]2)nc2ccc(C)cc12 | -2.68 | x | n | n
CC1CCCN(C(=O)C(Cc2ccccc2)n2cccc2)C1 (stereo not given) | n | n | n | n
CCC1CCCCN1C(=O)CSc1nnc(-c2c[nH]c3ccccc23)o1 (stereo not given) | n | n | n | n
O=C(NCc1ccccc1)c1cnc2n(c1=O)CCS2 | -3.47 | n | n | n
O=C(Nc1ccc(CN2CCOCC2)cc1)c1cc2ccccn2n1 | -7.3 | n | n | n
COC(=O)c1[nH]c2cc(C)ccc2c1NC(=O)CN1CCCc2ccccc21 | n | 2.8 | n | n
COc1ccccc1NC(=O)c1oc2ccccc2c1NC(=O)c1cc(OC)c(OC)c(OC)c1 | 14 | x | n | n
CC(c1ccccc1)N1CCn2c(nc3cc(NC(=O)c4cccs4)ccc32)C1 (stereo not given) | x | 2.74 | x | x
Cc1nc2oc3c(NCc4ccccn4)ncnc3c2c2c1COC(C)(C)C2 | 12 | n | n | n
Cc1nc2c(C(=O)NCc3ccco3)cnn2c(C)c1Cc1ccc(F)cc1Cl | n | n | n | n
O=C(CSc1nnc(CN2CCCCCC2=O)n1-c1ccccn1)NCC(F)(F)F | -3.3 | n | n | n
COc1ccc(OCc2cccc(C(=O)O)c2)cc1 | -11 | n | n | n
COCCCn1c(Cc2csc(Nc3ccc(F)cc3)n2)nnc1SCC(N)=O | x | n | x | x
O=C(c1ccccc1CCc1ccccc1)N1CCOCC1 | n | -6.8 | n | n
O=C(NCCO)C(c1ccccc1)c1ccccc1 | n | n | n | n
O=C1c2ccccc2C(=O)C1c1nccc2ccccc12 | -6.82 | n | n | n
COc1ccc(CNC(=O)c2cc(-c3ccc(OC)c(OC)c3)on2)cc1 | n | n | n | n
Cc1nc(NCC2CCCO2)c2oc3ccccc3c2n1 (stereo not given) | x | n | x | n
Cc1cc(Cl)ccc1Oc1nc(-c2ccc(F)cc2)ccc1C#N | x | n | x | x
SMILES | D1 mod | hDAT+cocaine | ROCK2 inh | PKA kinase inh
O=C(NCc1ccco1)c1cc(-c2ccccc2)nn1CC1CC(c2cccnc2)=NO1 (stereo not given) | x | 2.1 | x | x
Cc1ccc(S(=O)(=O)c2cc(C#N)c(=O)[nH]c2N)cc1 | x | n | x | x
CC(C)(C)C(=O)N=C1SC2CS(=O)(=O)CC2N1c1ccc2c(c1)OCO2 (stereo not given) | n | n | n | n
O=C(Nc1cccs1)Nc1ccccc1Cl | n | n | n | n
CCOC(=O)Cn1cc(C=O)c2ccccc21 | x | -10 | x | x
Nc1c(C(=O)NCC2CCCO2)c2nc3ccccc3nc2n1-c1ccccc1 (stereo not given) | n | n | n | n
CC(=O)c1ccc(NC(=O)c2cnn3ccccc23)cc1 | x | n | x | x
CCOc1ccc(C(=O)N2CCCC2)cc1 | x | 5.9 | x | x
CS(=O)(=O)N1CCN(C(=O)c2cc(-c3ccccc3)nc3ccccc23)CC1 | x | n | x | x
O=S(=O)(c1ccccc1)c1nc(-c2cccs2)oc1NCCCn1ccnc1 | n | 2.5 | n | n
CCO[C@H]1OC(C(=O)NCc2ccccc2)=C[C@@H](c2ccccc2)[C@@H]1CCCO | x | n | x | x
CC(C)(Oc1ccc(Br)cc1)C(=O)N1CCc2ccccc21 | x | n | x | x
Cc1ccc(-c2nnc(SCc3ccccc3F)o2)cc1 | n | n | n | n
Nc1ccc(C(=O)Nc2ccco2)cc1 | x | n | x | x
CCCCCCC(=O)Nc1nc(C)c(-c2csc(Nc3cc(OC)ccc3OC)n2)s1 | x | 2.4 | x | x
CCNc1nc(N2CCOCC2)nc(N(c2ccccc2)c2ccccc2)n1 | n | n | n | n
CN(C)CCCNCC(=O)Nc1ccccc1N1CCOCC1 | x | -7.7 | x | x
CC(C)(C)NC(=O)Nc1ccccc1C(N)=O | -4.3 | n | n | n
CN(C)c1ccc(C(=O)Nc2nc3c(s2)CCCC3)cc1 | -6 | n | n | n
Cc1ccc2nc(N3CCN(Cc4ccc(F)cc4)C3=O)c(C)cc2c1 | n | 2.2 | n | n
COC(=O)[C@H](Cc1ccccc1)NC(=O)Nc1ccc(C)cc1 | x | n | x | x
O=c1nccc(NCc2ccco2)[nH]1 | -3 | n | n | n
COc1ccc(-c2cc(C(=O)N3CCN(c4ccccc4)CC3)no2)cc1OC | x | n | x | x
C[C@@H](O)C1NC(=O)[C@H](CCCCN)NC(=O)c2cc([N+](=O)[O-])cc(I)c2OCC[C@@H](C(N)=O)NC1=O (stereo not given in full) | x | n | x | x
O=C(/C=C\Nc1ccccn1)c1ccc(Cl)cc1 | -6 | n | n | n
SMILES | D1 mod | hDAT+cocaine | ROCK2 inh | PKA kinase inh
Cc1nnc(SCCn2c(N3CCC(C)CC3)nc3c2c(=O)[nH]c(=O)n3C)s1 | n | n | n | n
CC(=O)c1cccc(NC(=O)c2cnn3ccccc23)c1 | -2.6 | n | n | n
O=C(Oc1cccc(NC(=O)c2ccco2)c1)c1cccc(S(=O)(=O)N2CCCCC2)c1 | x | -7.9 | x | x
CCOC(=O)c1ccc2ncc(C(=O)OCC)c(NCCN(C)C)c2c1 | 2.9 | n | n | n
CCOc1ccc(OCc2cccc(C(=O)N3CCCC3)c2)cc1 | -3.9 | n | n | n
O=C(Nc1ccc2c(c1)nc1n2CCSC1)c1ccccc1 | -3.7 | n | n | n
Cn1c(=O)oc2cc(S(=O)(=O)NCCN3CCN(c4ccccc4F)CC3)ccc21 | -5.9 | n | n | n
CN(Cc1ccccc1)c1nc(N)c([N+](=O)[O-])c(Nc2cccc(F)c2)n1 | x | n | x | x
Cc1ccc(-c2nc(-c3ccccc3)no2)c(Cl)c1 | -8.69 | n | n | n
COC(=O)CSc1cc(SCC(=O)OC)c(C#N)c(SCC(=O)OC)c1 | -4.59 | n | n | n
N#Cc1c(N2CCCCC2)nc(N)c2c(N)nc3c(c12)CC(c1ccccc1)O3 (stereo not given) | x | n | x | x
O=C(NC1CCN(Cc2ccccc2)CC1)C1COc2ccccc2O1 (stereo not given) | -3.94 | n | n | n
COc1ccc(C)cc1NC(=O)CSc1nnnn1Cc1ccccc1 | n | n | n | n
CS(=O)(=O)N1CCN(C(=O)c2cc(-c3cccs3)nc3ccccc23)CC1 | n | -3 | n | n
COC(=O)c1[nH]c2ccc(Br)cc2c1NC(=O)CN1CCN(C2CCCCC2)CC1 | n | 2.9 | n | n
O=C(c1cn(-c2ccccc2)nc1-c1ccncc1)n1nnc2ccccc21 | 12 | n | n | n
COC(=O)c1[nH]c2ccc(C)cc2c1NC(=O)CCN1CCN(C2CCCCC2)CC1 | n | n | n | n
COc1ccc(CCNC(=O)CSc2c[nH]c3ccccc23)cc1OC | x | n | x | x
CN(C)c1nc(N2CCCCC2)nc(N2CCCCC2)n1 | x | x | n | n
CCC(C)(C)NC(=O)C(c1ccco1)N(C(=O)CNC(=O)c1cccs1)c1cccnc1 (stereo not given) | x | -8.17 | x | x
COc1ccc(-c2cc(C(=O)NCc3ccc(Cl)cc3)no2)cc1OC | n | n | n | n
Cc1csc(C(C#N)C(=O)c2cc3ccccc3o2)n1 (stereo not given) | -3.8 | n | x | n

From PubChem
